In all, about 5,500 compounds went through this assay and about 2,000 (36%) were called active. Another 18% or so got no clear call; they are omitted. No stated cut-off is given here; in the data, active means normalized growth mostly below about 0.91 (no sharp cut-off); inconclusive means no clear call, values can overlap the other calls; inactive means mostly above about 0.92. The list shows a part of the results.
Test: chemical genetic growth profiling, strain panel (AID 1159580);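 further: tested at 20 µM; growth read once vehicle control cultures reached saturation at 30 °C; 1 = growth at the plate median or of vehicle wells; lower values mean less growth of the strain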
Details: growth OD

Measured: normalized growth

CC1CC2C3CC(F)C4=CC(=O)C=CC4(C)C3(F)C(O)CC2(C)C1(O)C(=O)CO (centres undefined)
inactive: S. cerevisiae deletion strains, locus YJR043C, strain POL32, hits give low values 1.08 | S. cerevisiae deletion strains, locus YJR075W, strain HOC1, hits give low values 1.02 | S. cerevisiae deletion strains, locus YKL009W, strain mrt4, hits give low values 1.01 | S. cerevisiae deletion strains, locus YKL068W, hits give low values 1.01 | S. cerevisiae deletion strains, locus YKL085W, strain MDH1 (second series), hits give low values 1.01 | S. cerevisiae deletion strains, locus YKL085W, strain MDH1, hits give low values 1.01 | S. cerevisiae deletion strains, locus YKL160W, strain elf1, hits give low values 0.984 | S. cerevisiae deletion strains, locus YKL190W, strain CNB1, hits give low values 1.02 | S. cerevisiae deletion strains, locus YKR001C, strain vps1, hits give low values 1.03 | S. cerevisiae deletion strains, locus YKR026C, strain gcn3, hits give low values 0.998 | S. cerevisiae deletion strains, locus YKR091W, strain srl3, hits give low values 1 | S. cerevisiae deletion strains, locus YLL001W, strain dnm1, hits give low values 0.984 | S. cerevisiae deletion strains, locus YLL026W, hits give low values 0.997 | S. cerevisiae deletion strains, locus YLL041C, strain sdh2, hits give low values 0.999 | S. cerevisiae deletion strains, locus YLR027C, strain aat2, hits give low values 0.997 | S. cerevisiae deletion strains, locus YLR039C, strain RIC1, hits give low values 1.08 | S. cerevisiae deletion strains, locus YLR058C, strain SHM2, hits give low values 1.02 | S. cerevisiae deletion strains, locus YLR102C, strain apc9, hits give low values 1.02 | S. cerevisiae deletion strains, locus YLR221C, strain rsa3, hits give low values 0.985 | S. cerevisiae deletion strains, locus YLR258W, strain gsy2, hits give low values 0.995 | S. cerevisiae deletion strains, locus YLR262C, strain YPT6 (second series), hits give low values 0.984 | S. cerevisiae deletion strains, locus YLR262C, strain YPT6, hits give low values 1.08 | S. cerevisiae deletion strains, locus YLR268W, strain sec22, hits give low values 1.02 | S. cerevisiae deletion strains, locus YLR320W, strain mms22, hits give low values 0.993 | S. cerevisiae deletion strains, locus YLR330W, strain CHS5, hits give low values 1.02 | S. cerevisiae deletion strains, locus YLR342W, strain FKS1 (second series), hits give low values 1.1 | S. cerevisiae deletion strains, locus YLR342W, strain FKS1, hits give low values 0.991 | S. cerevisiae deletion strains, locus YLR357W, strain rsc2, hits give low values 1.01 | S. cerevisiae deletion strains, locus YLR370C, strain arc18, hits give low values 1 | S. cerevisiae deletion strains, locus YLR371W, strain rom2, hits give low values 1.01 | S. cerevisiae deletion strains, locus YLR384C, strain iki3, hits give low values 0.986 | S. cerevisiae deletion strains, locus YLR418C, strain cdc73, hits give low values 1 | S. cerevisiae deletion strains, locus YML016C, strain PPZ1, hits give low values 1.02 | S. cerevisiae deletion strains, locus YML032C, strain rad52, hits give low values 1.05 | S. cerevisiae deletion strains, locus YML120C, strain ndi1, hits give low values 1 | S. cerevisiae deletion strains, locus YML124C, strain tub3, hits give low values 1.02 | S. cerevisiae deletion strains, locus YMR058W, strain fet3, hits give low values 1.01 | S. cerevisiae deletion strains, locus YMR078C, strain ctf18, hits give low values 1.02 | S. cerevisiae deletion strains, locus YMR125W, strain sto1, hits give low values 0.986 | S. cerevisiae deletion strains, locus YMR129W, hits give low values 1 | S. cerevisiae deletion strains, locus YMR205C, strain PFK2, hits give low values 0.984 | S. cerevisiae deletion strains, locus YMR223W, strain ubp8, hits give low values 1.04 | S. cerevisiae deletion strains, locus YMR231W, strain pep5, hits give low values 0.995 | S. cerevisiae deletion strains, locus YMR263W, strain SAP30, hits give low values 1.04 | S. cerevisiae deletion strains, locus YMR307W, strain GAS1, hits give low values 1.09 | S. cerevisiae deletion strains, locus YNL067W, strain RPL9B, hits give low values 1.03 | S. cerevisiae deletion strains, locus YNL071W, strain lat1, hits give low values 0.999 | S. cerevisiae deletion strains, locus YNL128W, strain TEP1, hits give low values 1.01 | S. cerevisiae deletion strains, locus YNL153C, strain GIM3, hits give low values 1.03 | S. cerevisiae deletion strains, locus YNL209W, strain ssb2, hits give low values 0.996 | S. cerevisiae deletion strains, locus YNL233W, strain BNI4, hits give low values 1.02 | S. cerevisiae deletion strains, locus YNL248C, strain rpa49, hits give low values 1.01 | S. cerevisiae deletion strains, locus YNL250W, strain rad50, hits give low values 1.04 | S. cerevisiae deletion strains, locus YNL271C, strain bni1, hits give low values 1.03 | S. cerevisiae deletion strains, locus YNL298W, strain CLA4, hits give low values 1.03 | S. cerevisiae deletion strains, locus YNL307C, strain MCK1, hits give low values 1.05 | S. cerevisiae deletion strains, locus YNL322C, strain KRE1 (second series), hits give low values 0.974 | S. cerevisiae deletion strains, locus YNL322C, strain KRE1, hits give low values 1.02 | S. cerevisiae deletion strains, locus YNR049C, strain mso1, hits give low values 0.992 | S. cerevisiae deletion strains, locus YNR052C, strain pop2, hits give low values 1.03 | S. cerevisiae deletion strains, locus YOL006C, strain TOP1, hits give low values 1.06 | S. cerevisiae deletion strains, locus YOL012C, strain htz1 0.779 | S. cerevisiae deletion strains, locus YOL147C, strain pex11, hits give low values 1.02 | S. cerevisiae deletion strains, locus YOR001W, strain rrp6, hits give low values 1.03 | S. cerevisiae deletion strains, locus YOR061W, strain CKA2, hits give low values 1.02 | S. cerevisiae deletion strains, locus YOR069W, strain VPS5, hits give low values 1.01 | S. cerevisiae deletion strains, locus YOR070C, strain gyp1, hits give low values 1 | S. cerevisiae deletion strains, locus YOR080W, strain dia2, hits give low values 0.995 | S. cerevisiae deletion strains, locus YOR083W, strain WHI5, hits give low values 0.965 | S. cerevisiae deletion strains, locus YOR106W, strain vam3, hits give low values 0.97 | S. cerevisiae deletion strains, locus YOR136W, strain idh2, hits give low values 1.03 | S. cerevisiae deletion strains, locus YOR144C, strain elg1, hits give low values 1.02 | S. cerevisiae deletion strains, locus YOR184W, strain ser1, hits give low values 1.08 | S. cerevisiae deletion strains, locus YOR265W, strain rbl2, hits give low values 1.01 | S. cerevisiae deletion strains, locus YOR270C, strain vph1, hits give low values 0.928 | S. cerevisiae deletion strains, locus YOR290C, strain snf2, hits give low values 0.988 | S. cerevisiae deletion strains, locus YOR316C, strain cot1, hits give low values 1.03 | S. cerevisiae deletion strains, locus YPL051W, strain arl3, hits give low values 0.989 | S. cerevisiae deletion strains, locus YPL055C, strain LGE1, hits give low values 1.09 | S. cerevisiae deletion strains, locus YPL078C, strain atp4, hits give low values 1.03 | S. cerevisiae deletion strains, locus YPL106C, strain sse1, hits give low values 0.957 | S. cerevisiae deletion strains, locus YPL240C, strain hsp82, hits give low values 1 | S. cerevisiae deletion strains, locus YPL241C, strain CIN2, hits give low values 1.02 | S. cerevisiae deletion strains, locus YPR119W, strain clb2, hits give low values 1.01 | S. cerevisiae deletion strains, locus YPR141C, strain kar3, hits give low values 1.02 | S. cerevisiae deletion strains, locus YPR163C, strain tif3, hits give low values 1.04 | S. cerevisiae deletion strains, locus YPR167C, strain met16, hits give low values 1.01 | S. cerevisiae deletion strains, strain wtn01, hits give low values 1.02 | S. cerevisiae strains, strain wild type, hits give low values 1.03
